Assay results published in PubChem BioAssay (NCATS).
Values joined by “and” are separate entries in the source; they are usually repeats but may differ in a detail not shown here. Equal values may be shown once. Results filed as inconclusive are left out. Active and inactive are the calls of the source. Unless noted, calls come from the whole dose curve; as a rule, active = well fitted cell-killing curve with a large enough effect; inconclusive = small, poorly fitted or top-dose-only effect, or effect the other way; inactive = no such curve, though single readings can be large or run the other way.

Key:
[1] = qHTS drug screen for cell cycle checkpoint inhibitors in PARPi-resistant BRCA-mutant ovarian cancer cell lines. (AID 1963452; calls by dose curve); details: PEO1/OlaR viability, CellTiter-Glo luminescence, 96 h, stronger effect = lower value
In short: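 PEO1, PEO4 and PEO1/OlaR ovarian cancer cells, 600 per well, exposed 96 h at 37C to a dilution series. Viability read by CellTiter-Glo luminescence, normalized to DMSO and empty wells; activity summarized as Z-AUC.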

[2] = Quantitative High-Throughput drug screen in 47 multiple myeloma cell lines against the NCATS MIPE library collection: PCM6_Riken cell viability assay (AID 1919870); note: nearly all actives have a fitted effect of over 30% in size; note: potency is the fitted concentration of half-maximal effect
In short: (§1)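 ATP-based CellTiter-Glo luminescence after 48 h drug exposure (37 °C, 5% CO2) of 500 myeloma cells per well. DMSO-only wells set 100% viability, media-only wells 0%; MIPE 4.0 library added by pin tool.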

[3] = Quantitative High-Throughput drug screen in 47 multiple myeloma cell lines against the NCATS MIPE library collection: RPMI8226_ATCC cell viability assay (AID 1919871); note: nearly all actives have a fitted effect of over 30% in size; note: potency is the fitted concentration of half-maximal effect
In short: as §1

[4] = Quantitative High-Throughput drug screen in 47 multiple myeloma cell lines against the NCATS MIPE library collection: OPM2_DSMZ cell viability assay (AID 1919872); note: nearly all actives have a fitted effect of over 30% in size; note: potency is the fitted concentration of half-maximal effect
In short: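 Luminescent ATP measurement with CellTiter-Glo gives viability, scaled between DMSO-only wells (100%) and media-only wells (0%). Cells, 500 per well, faced library compounds for 48 hours at 37C.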

[5] = Quantitative High-Throughput drug screen in 47 multiple myeloma cell lines against the NCATS MIPE library collection: KMS11_JCRBsus cell viability assay (AID 1919873); note: nearly all actives have a fitted effect of over 50% in size; note: potency is the fitted concentration of half-maximal effect
In short: as §1

[6] = Quantitative High-Throughput drug screen in 47 multiple myeloma cell lines against the NCATS MIPE library collection: KMS28BM_JCRB cell viability assay (AID 1919874); note: nearly all actives have a fitted effect of over 35% in size; note: potency is the fitted concentration of half-maximal effect
In short: as §1

[7] = Quantitative High-Throughput drug screen in 47 multiple myeloma cell lines against the NCATS MIPE library collection: PE2_PLB cell viability assay (AID 1919869); note: nearly all actives have a fitted effect of over 35% in size
In short: as §1

[8] = measured here: PEO1 parental Z-AUC

Row | SMILES | Z-AUC [1] | Z-AUC [1, 8] | Z-AUC ([1]; measured here: PEO4 Z-AUC) | Potency [2] | Potency [3] | Potency [4] | Potency [5] | Potency [6] | Potency [7]
1 | C[C@H]1c2cccc(O)c2C(O)=C2C(=O)[C@]3(O)C(O)=C(C(N)=O)C(=O)[C@@H](N(C)C)[C@@H]3[C@@H](O)[C@@H]21 | 0.309 (inactive) and -0.104 (inactive) | 0.47 and 0.545 | 0.542 and 0.724 | – | – | – | – | – | –
2 | CCOC(=O)C(C)(C)Oc1ccc(Cl)cc1 | 0.714 (inactive) | 0.586 | 0.762 | inactive | inactive | inactive | inactive | inactive | –
3 | Cc1ccccc1N1C(=O)c2cc(S(N)(=O)=O)c(Cl)cc2NC1C (stereo not given) | -0.939 (inactive) | -0.663 | -0.859 | 5.9 µM (active) | 7.43 µM (active) | inactive | inactive | inactive | inactive
4 | COc1ccc(CCN(C)CCCC(C#N)(c2ccc(OC)c(OC)c2)C(C)C)cc1OC (stereo not given) | 0.76 (inactive) | 0.721 | 1.08 | – | – | – | – | – | –
5 | Fc1ccc([C@@H]2CCNC[C@H]2COc2ccc3c(c2)OCO3)cc1 | – | – | – | inactive | – | 18.7 µM (active) | 23.5 µM (active) | 20.9 µM (active) | –
6 | CN(C)CCC=C1c2ccccc2C=Cc2ccccc21 | -0.345 (inactive) | 0.579 | 0.349 | – | 6.62 µM (active) | inactive | – | 3.72 µM (active) | inactive
7 | COc1ccccc1OCCNCC(O)COc1cccc2[nH]c3ccccc3c12 (stereo not given) | – | – | – | 16.6 µM (active) | – | inactive | – | – | inactive
8 | Nc1c2c(nc3ccccc13)CCCC2 | 1.3 (inactive) | 1.74 | 1.21 | inactive | 1.32 µM (active) | – | inactive | 16.6 µM (active) | –
9 | Nc1ccn([C@H]2CC[C@@H](CO)O2)c(=O)n1 | – | – | – | – | – | inactive | inactive | inactive | inactive
10 | CN(CCOc1ccc(NS(C)(=O)=O)cc1)CCc1ccc(NS(C)(=O)=O)cc1 | – | – | – | inactive | inactive | inactive | inactive | inactive | inactive
11 | NS(=O)(=O)c1cc2c(cc1Cl)NCNS2(=O)=O | 1.17 (inactive) | 1.34 | 1.57 | – | inactive | inactive | inactive | – | –
